Each sequence was assayed against T1, GABPA (Homo sapiens, UniProt Q06546 1-454) (assay: DAPPL (digital affinity profiling via proximity ligation, sequencing); 10 mM Tris-HCl pH 7.5, 50 mM NaCl, 1 mM DTT, 4% glycerol, room temperature, 30 min; GST-TFs on glutathione beads, 16-mer random dsDNA library, 0.1% formaldehyde crosslink after washing; high values mean tight binding). Details: protein: recombinant; tags: N-terminal GST; dsDNA, one strand shown.
T1 sequence: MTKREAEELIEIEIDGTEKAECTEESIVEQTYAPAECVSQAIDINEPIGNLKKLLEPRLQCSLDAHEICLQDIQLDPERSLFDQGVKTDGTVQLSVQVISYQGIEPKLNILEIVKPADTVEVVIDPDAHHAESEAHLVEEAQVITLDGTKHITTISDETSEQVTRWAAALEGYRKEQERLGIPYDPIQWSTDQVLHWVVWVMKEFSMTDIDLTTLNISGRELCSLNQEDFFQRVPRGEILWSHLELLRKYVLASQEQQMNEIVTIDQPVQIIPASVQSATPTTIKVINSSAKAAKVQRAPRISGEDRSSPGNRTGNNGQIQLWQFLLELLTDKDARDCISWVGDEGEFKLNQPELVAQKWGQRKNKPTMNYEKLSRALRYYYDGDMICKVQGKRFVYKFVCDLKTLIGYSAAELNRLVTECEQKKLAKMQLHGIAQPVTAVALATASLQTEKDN
How it was run: (§1)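 Binding signal is defined as a hexamer's read frequency for one factor over its frequency for the tag-only sample. To obtain reads, GST-fused human transcription factors were expressed in yeast, captured on glutathione beads, barcoded with DNA and pooled with that sample. Pools met 200 nmole of a 16-mer random double-stranded DNA library in Tris/NaCl/DTT/glycerol buffer for 30 min at room temperature before washing, 0.1% formaldehyde crosslinking, proximity ligation (BsaI/T4 ligase, 1 h, 37 °C), PCR and Illumina NextSeq500 sequencing.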

Sequence	binding signal
ATGCAC	1.33 fold enrichment (6-mer frequency, TF over GST control)
TTGCGG	1.21 fold enrichment (6-mer frequency, TF over GST control)
GTTCAA	1.17 fold enrichment (6-mer frequency, TF over GST control)
TGTATT	1.33 fold enrichment (6-mer frequency, TF over GST control)
CGTATC	1.29 fold enrichment (6-mer frequency, TF over GST control)
CGACCG	1.21 fold enrichment (6-mer frequency, TF over GST control)
ACCATC	1.19 fold enrichment (6-mer frequency, TF over GST control)
AAATAG	1.12 fold enrichment (6-mer frequency, TF over GST control)
AAGTCA	1.15 fold enrichment (6-mer frequency, TF over GST control)
TAACTT	1.34 fold enrichment (6-mer frequency, TF over GST control)
TCTGTA	1.2 fold enrichment (6-mer frequency, TF over GST control)
CCCTGC	1.12 fold enrichment (6-mer frequency, TF over GST control)
CCGTCA	1.19 fold enrichment (6-mer frequency, TF over GST control)
GGTTCC	1.37 fold enrichment (6-mer frequency, TF over GST control)
TCCAAA	1.31 fold enrichment (6-mer frequency, TF over GST control)
TACACA	1.15 fold enrichment (6-mer frequency, TF over GST control)
TAAATA	1.21 fold enrichment (6-mer frequency, TF over GST control)
TATAAC	1.2 fold enrichment (6-mer frequency, TF over GST control)
TAGGCT	1.3 fold enrichment (6-mer frequency, TF over GST control)
TGCCGA	1.21 fold enrichment (6-mer frequency, TF over GST control)

Each sequence was assayed against T2, ERG (Homo sapiens, UniProt P11308 1-479) in the same assay as above. Details: protein: recombinant; tags: N-terminal GST; dsDNA, one strand shown.
T2 sequence: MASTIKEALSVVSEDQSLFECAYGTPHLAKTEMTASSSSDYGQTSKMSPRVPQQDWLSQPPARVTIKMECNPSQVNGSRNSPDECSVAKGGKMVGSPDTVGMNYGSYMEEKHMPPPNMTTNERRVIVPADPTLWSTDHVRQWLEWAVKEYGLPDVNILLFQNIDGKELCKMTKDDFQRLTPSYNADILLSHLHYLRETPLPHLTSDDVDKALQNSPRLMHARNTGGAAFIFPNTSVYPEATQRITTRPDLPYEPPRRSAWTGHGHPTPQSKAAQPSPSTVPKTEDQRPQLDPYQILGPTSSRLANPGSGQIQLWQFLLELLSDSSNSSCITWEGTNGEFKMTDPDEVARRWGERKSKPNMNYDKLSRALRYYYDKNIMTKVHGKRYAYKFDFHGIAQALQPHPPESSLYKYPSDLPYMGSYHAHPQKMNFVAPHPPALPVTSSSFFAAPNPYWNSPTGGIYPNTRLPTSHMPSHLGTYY
How it was run: as §1

Sequence	binding signal
ATGATC	1.1 fold enrichment (6-mer frequency, TF over GST control)
TGTTTG	1.27 fold enrichment (6-mer frequency, TF over GST control)
CCTCTC	1.37 fold enrichment (6-mer frequency, TF over GST control)
GCAAAT	1.18 fold enrichment (6-mer frequency, TF over GST control)
TAAGGT	1.01 fold enrichment (6-mer frequency, TF over GST control)
CTACAA	1.08 fold enrichment (6-mer frequency, TF over GST control)
CTTCTA	1.32 fold enrichment (6-mer frequency, TF over GST control)
CTTTAA	1.27 fold enrichment (6-mer frequency, TF over GST control)
TACGCC	1.16 fold enrichment (6-mer frequency, TF over GST control)
AGTAAT	1.09 fold enrichment (6-mer frequency, TF over GST control)
TGGTTC	1.29 fold enrichment (6-mer frequency, TF over GST control)
GCTGTT	1.11 fold enrichment (6-mer frequency, TF over GST control)
TTCTTG	1.38 fold enrichment (6-mer frequency, TF over GST control)
CCAAAC	1.11 fold enrichment (6-mer frequency, TF over GST control)
ATTATC	1.32 fold enrichment (6-mer frequency, TF over GST control)
ATGTCA	1.17 fold enrichment (6-mer frequency, TF over GST control)
AATCCG	1.84 fold enrichment (6-mer frequency, TF over GST control)
AATGAA	1.21 fold enrichment (6-mer frequency, TF over GST control)
CTCGAA	1.13 fold enrichment (6-mer frequency, TF over GST control)
TTCGAG	1.14 fold enrichment (6-mer frequency, TF over GST control)

Sequence	binding signal
ATGCAC	1.2 fold enrichment (6-mer frequency, TF over GST control)
TTGCGG	1.28 fold enrichment (6-mer frequency, TF over GST control)
GTTCAA	1.14 fold enrichment (6-mer frequency, TF over GST control)
TGTATT	1.32 fold enrichment (6-mer frequency, TF over GST control)
CGTATC	1.28 fold enrichment (6-mer frequency, TF over GST control)
CGACCG	1.36 fold enrichment (6-mer frequency, TF over GST control)
ACCATC	1.1 fold enrichment (6-mer frequency, TF over GST control)
AAATAG	1.22 fold enrichment (6-mer frequency, TF over GST control)
AAGTCA	1.26 fold enrichment (6-mer frequency, TF over GST control)
TAACTT	1.34 fold enrichment (6-mer frequency, TF over GST control)
TCTGTA	1.11 fold enrichment (6-mer frequency, TF over GST control)
CCCTGC	1.21 fold enrichment (6-mer frequency, TF over GST control)
CCGTCA	1.31 fold enrichment (6-mer frequency, TF over GST control)
GGTTCC	1.54 fold enrichment (6-mer frequency, TF over GST control)
TCCAAA	1.19 fold enrichment (6-mer frequency, TF over GST control)
TACACA	1.26 fold enrichment (6-mer frequency, TF over GST control)
TAAATA	1.2 fold enrichment (6-mer frequency, TF over GST control)
TATAAC	1.28 fold enrichment (6-mer frequency, TF over GST control)
TAGGCT	1.23 fold enrichment (6-mer frequency, TF over GST control)
TGCCGA	1.1 fold enrichment (6-mer frequency, TF over GST control)

Each sequence was assayed against ELF1 (Homo sapiens, UniProt P32519 1-619) in the same assay as above. Details: protein: recombinant; tags: N-terminal GST; dsDNA, one strand shown.
Chain of ELF1 (P32519 whole entry): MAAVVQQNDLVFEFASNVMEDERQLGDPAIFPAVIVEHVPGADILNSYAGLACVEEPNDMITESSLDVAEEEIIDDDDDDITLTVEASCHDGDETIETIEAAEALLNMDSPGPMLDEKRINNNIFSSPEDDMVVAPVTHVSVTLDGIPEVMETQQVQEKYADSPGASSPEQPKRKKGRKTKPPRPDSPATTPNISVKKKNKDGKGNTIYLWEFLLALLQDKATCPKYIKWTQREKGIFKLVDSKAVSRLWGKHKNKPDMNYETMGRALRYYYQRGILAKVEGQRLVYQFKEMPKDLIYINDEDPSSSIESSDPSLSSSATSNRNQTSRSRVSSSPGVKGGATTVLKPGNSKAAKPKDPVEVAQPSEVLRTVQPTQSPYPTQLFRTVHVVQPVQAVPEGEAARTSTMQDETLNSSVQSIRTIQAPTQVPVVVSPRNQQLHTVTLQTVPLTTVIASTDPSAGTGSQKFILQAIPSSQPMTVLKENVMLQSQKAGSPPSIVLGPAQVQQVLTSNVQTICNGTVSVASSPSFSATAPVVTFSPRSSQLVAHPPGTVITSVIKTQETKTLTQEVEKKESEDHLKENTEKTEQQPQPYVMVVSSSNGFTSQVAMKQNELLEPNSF
How it was run: as §1

Sequence	binding signal
ATGATC	1.22 fold enrichment (6-mer frequency, TF over GST control)
TGTTTG	1.22 fold enrichment (6-mer frequency, TF over GST control)
CCTCTC	1.43 fold enrichment (6-mer frequency, TF over GST control)
GCAAAT	1.11 fold enrichment (6-mer frequency, TF over GST control)
TAAGGT	1.04 fold enrichment (6-mer frequency, TF over GST control)
CTACAA	1.13 fold enrichment (6-mer frequency, TF over GST control)
CTTCTA	1.52 fold enrichment (6-mer frequency, TF over GST control)
CTTTAA	1.33 fold enrichment (6-mer frequency, TF over GST control)
TACGCC	1.28 fold enrichment (6-mer frequency, TF over GST control)
AGTAAT	1.12 fold enrichment (6-mer frequency, TF over GST control)
TGGTTC	1.28 fold enrichment (6-mer frequency, TF over GST control)
GCTGTT	1.1 fold enrichment (6-mer frequency, TF over GST control)
TTCTTG	1.46 fold enrichment (6-mer frequency, TF over GST control)
CCAAAC	1.16 fold enrichment (6-mer frequency, TF over GST control)
ATTATC	1.29 fold enrichment (6-mer frequency, TF over GST control)
ATGTCA	1.16 fold enrichment (6-mer frequency, TF over GST control)
AATCCG	1.5 fold enrichment (6-mer frequency, TF over GST control)
AATGAA	1.15 fold enrichment (6-mer frequency, TF over GST control)
CTCGAA	1.18 fold enrichment (6-mer frequency, TF over GST control)
TTCGAG	1.25 fold enrichment (6-mer frequency, TF over GST control)

Sequence	binding signal
ATGCAC	1.3 fold enrichment (6-mer frequency, TF over GST control)
TTGCGG	1.38 fold enrichment (6-mer frequency, TF over GST control)
GTTCAA	1.16 fold enrichment (6-mer frequency, TF over GST control)
TGTATT	1.37 fold enrichment (6-mer frequency, TF over GST control)
CGTATC	1.23 fold enrichment (6-mer frequency, TF over GST control)
CGACCG	1.17 fold enrichment (6-mer frequency, TF over GST control)
ACCATC	1.21 fold enrichment (6-mer frequency, TF over GST control)
AAATAG	1.08 fold enrichment (6-mer frequency, TF over GST control)
AAGTCA	1.17 fold enrichment (6-mer frequency, TF over GST control)
TAACTT	1.46 fold enrichment (6-mer frequency, TF over GST control)
TCTGTA	1.18 fold enrichment (6-mer frequency, TF over GST control)
CCCTGC	1.26 fold enrichment (6-mer frequency, TF over GST control)
CCGTCA	1.28 fold enrichment (6-mer frequency, TF over GST control)
GGTTCC	1.53 fold enrichment (6-mer frequency, TF over GST control)
TCCAAA	1.18 fold enrichment (6-mer frequency, TF over GST control)
TACACA	1.21 fold enrichment (6-mer frequency, TF over GST control)
TAAATA	1.21 fold enrichment (6-mer frequency, TF over GST control)
TATAAC	1.29 fold enrichment (6-mer frequency, TF over GST control)
TAGGCT	1.21 fold enrichment (6-mer frequency, TF over GST control)
TGCCGA	1.03 fold enrichment (6-mer frequency, TF over GST control)
